G9a inh: qHTS Assay for Inhibitors of Histone Lysine Methyltransferase G9a; Histone-lysine N-methyltransferase EHMT2 (Homo sapiens), Q96KQ7; G9a H3K9 monomethylation, AlphaScreen, 2 h; Potency, µM (doses to about 102 µM), without a hit: at the highest dose activity, negative = inhibition, usual class: inhibitors; 8.8% of 350,000 active; AID 504332, 2011; note: potency is the fitted concentration of half-maximal effect; % is set by controls: 0 for no effect and ±100 for the full control effect; nearly all actives have a fitted effect of over 75% in size
Target sequence (Q96KQ7 913-1193 limits assumed): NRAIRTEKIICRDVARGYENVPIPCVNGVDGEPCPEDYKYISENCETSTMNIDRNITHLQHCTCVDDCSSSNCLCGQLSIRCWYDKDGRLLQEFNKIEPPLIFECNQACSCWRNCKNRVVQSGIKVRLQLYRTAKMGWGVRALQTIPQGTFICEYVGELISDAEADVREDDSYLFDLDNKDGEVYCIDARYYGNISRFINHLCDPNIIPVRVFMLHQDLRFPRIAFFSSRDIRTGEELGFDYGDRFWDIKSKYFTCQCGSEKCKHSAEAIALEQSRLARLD
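Readings reflect AlphaScreen signal from monomethyl-H3K9 antibody detection. HMT at 20 nM; substrate b-H3K9 500 nM; cofactor SAM 20 uM; 2 h RT reaction; compounds tested as titrations in qHTS with 15 min preincubation.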
Sfp inh: qHTS Assay for Inhibitors of Bacillus subtilis Sfp phosphopantetheinyl transferase (PPTase). 4'-phosphopantetheinyl transferase ffp (Bacillus subtilis), Q9F4F7. Biochemical Sfp PPTase activity, qHTS. Potency, µM, without a hit: largest response in the series, negative = inhibition, usual class: inhibitors. 3.5% of 310,000 active. AID 1490, 2009;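 note: the enzyme is Sfp with the accession as filed and its product quenches rhodamine fluorescence; potency is the fitted concentration of half-maximal effect; 0% = enzyme reaction without inhibitor and -100% = no enzyme wells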
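Step 1, compound plus 15 nM Sfp-PPTase, 15 min, room temperature. Step 2, add rhodamine-CoA (5 uM) and BHQ-2-YbbR (12.5 uM). Step 3, read 525/598 nm fluorescence at 0 and 30 min.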
miR-21 act: qHTS Assay for Modulators of miRNAs and/orActivators of miR-21 | AID 2288, 2010 | HeLa miR-21 FLuc reporter, luciferase, 48 h | 340,000 tested, under 10 active | Potency, µM (series often up to 38.3 µM), for inactives: top-dose activity change, positive = activation, hits mostly activators;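 note: % of control where 0% means no effect; miR-21 action dims this reporter so a rising signal means less miR-21 action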
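HeLa cells endogenously expressing miR-21, stably carrying CMV-driven firefly luciferase with a downstream miR-21 binding site, 2000 cells/well. Titrations up to approximately 40 uM, 48 hours; luciferase luminescence read.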
ALDH1A1 block: qHTS Assay for Inhibitors of Aldehyde Dehydrogenase 1 (ALDH1A1). Aldehyde dehydrogenase 1A1 (Homo sapiens), P00352. Purified ALDH1A1, NADH fluorescence, propionaldehyde substrate. Potency, µM (highest dose often 75.3 µM), inactives show at the top dose activity, negative = inhibition, actives largely listed as inhibitors. 7.3% of 220,000 active. AID 1030, 2008; active = well fitted inhibition curve with a large enough effect, not every such curve was filed as active; inconclusive = small, poorly fitted or top-dose-only effect, or another doubt; inactive = no such curve, though single readings can be large or run the other way;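 note: potency is the fitted concentration of half-maximal effect; plate controls were no enzyme wells and a reference inhibitor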
KDM4E inh: qHTS Assay for Inhibitors of Human Jumonji Domain Containing 2E (JMJD2E) | Lysine-specific demethylase 4E (Homo sapiens), B2RXH2 | JMJD2E catalytic domain, FDH-coupled NADH fluorescence (FDH is formaldehyde dehydrogenase) | Potency, µM (titrated, usually from 57.1 µM), inactives show top-dose activity change, negative = inhibition, hits mostly inhibitors | 1.6% of 230,000 active; active = well fitted inhibition curve with a large enough effect, not every such curve was filed as active; inconclusive = small, poorly fitted or top-dose-only effect, or another doubt; inactive = no such curve, though single readings can be large or run the other way;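 note: potency is the fitted concentration of half-maximal effect; 0% = wells with enzyme and -100% = buffer wells without enzyme; nearly all actives have a fitted effect of over 50% in size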
Target sequence (B2RXH2 1-337 limits assumed): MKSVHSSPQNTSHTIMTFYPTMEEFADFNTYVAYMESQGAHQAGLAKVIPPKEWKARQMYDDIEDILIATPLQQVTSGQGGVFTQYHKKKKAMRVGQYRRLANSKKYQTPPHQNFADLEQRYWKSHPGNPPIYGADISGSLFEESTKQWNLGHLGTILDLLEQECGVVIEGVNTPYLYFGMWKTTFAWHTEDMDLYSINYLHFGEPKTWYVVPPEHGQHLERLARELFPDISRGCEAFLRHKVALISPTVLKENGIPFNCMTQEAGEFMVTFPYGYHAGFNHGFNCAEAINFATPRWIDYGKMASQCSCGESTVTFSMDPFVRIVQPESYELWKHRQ
Lamin A splicing: qHTS Assay for Modulators of Lamin A Splicing | HeLa LMNA splicing GFP/RFP minigene ratio, 48 h | Potency, µM (top dose mostly 46.1 µM), for inactives: at the top dose ratio change, negative = inhibition, most hits filed as inhibitors | 0.01% of 200,000 active; active = well fitted inhibition curve with a large enough effect in the signal ratio, with a control signal flat, not every such curve was filed as active; inconclusive = small, poorly fitted or top-dose-only effect, or effect the other way, or a change in a side signal; the % refers to the signal ratio; note: potency is the fitted concentration of half-maximal effect; % is set by controls: 0 for no effect and ±100 for the full control effect
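S3 HeLa cells stably expressing lamin A-EGFP splicing minigene plus DsRed2, 600 cells/well, 48 h compound exposure at 37C. Laser-scanning cytometry; analysed as GFP (500-530 nm)/RFP (575-640 nm) total intensity ratio; 0.5% DMSO vehicle.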
* = called active by the depositor; u = inconclusive; x = not tested or not shown; ! = not active in a repeat; [ ] = another dose, or the depositor's remark. Sampled rows, rich in hits. Any-hit rate of the full collection: about 13%. Unless noted, calls come from the whole dose curve; as a rule, active = well fitted curve in the direction sought with a large enough effect; inconclusive = small, poorly fitted or top-dose-only effect, or another doubt; inactive = no such curve, though single readings can be large; an effect the other way counts as inactive or inconclusive.

SMILES	G9a inh	Sfp inh	miR-21 act	ALDH1A1 block	KDM4E inh	Lamin A splicing
O=C(/C=C/c1ccco1)NC(=S)Nc1cccc([N+](=O)[O-])c1	-42%[59 µM]	32µM*	5%	0%	-5%	u
Cc1ccn(-c2ccc(NC(=O)c3cccs3)cc2)n1	71µM*	24%	-41%	x	x	x
COc1cc(C=C2C(=O)c3ccccc3C2=O)ccc1O	-36%	-9%	-7%	u	-15%	x
NNS(=O)(=O)c1ccc(N2CCCC2=O)c([N+](=O)[O-])c1	10µM*	u	-6%	18µM*	u	x
CCCc1c(C(=O)Nc2ccc(F)cc2F)cnn1-c1ccccc1	7%	11%	-7%	u	5%	-5%[46 µM]
CCC(c1nnnn1CC1CCCO1)N(CCN1CCOCC1)Cc1cc2cc(C)ccc2[nH]c1=O (stereo unspecified)	32%[12.7 µM]	45µM*	0%	u	u	-2%
C=C[C@@H]1c2cc(C)ccc2N(S(=O)(=O)c2ccc(C)cc2)[C@H](c2ccccc2C(F)(F)F)C1(C#N)C#N	89%[2.33 µM]	x	x	x	x	x
Cc1cccc(C)c1NC(=O)Cn1nc(-c2ccc(Cl)s2)ccc1=O	-13%	-14%	-2%	x	x	x
CCN(CC)c1ccc(/C=c2\sc3nc4ccccc4n3c2=O)c(O)c1	u	-7%	12%	u	u	x
COc1ccc(-c2n[nH]c(=S)n2Cc2ccco2)cc1	u	-1%	-4%	u	0%	11%
CCN(CC(=O)Nc1ccc(NC(C)=O)cc1)C(=O)CSc1ncnc2sc(C)c(C)c12	13µM*	x	x	x	x	x
COc1ccc(OC)c(NC(=S)NCc2ccc(S(N)(=O)=O)cc2)c1	45µM*	-12%	0%	u	-5%	-6%[46 µM]
CN1CCC(N(C)S(=O)(=O)c2ccc(NC(=O)COc3ccc(Cl)cc3)cc2)CC1	16%[12.7 µM]	x	x	x	x	x
Oc1ccccc1Nc1nc(NCc2ccco2)c2ccccc2n1	50µM*	25µM*	29%	x	-12%	x
Clc1ccccc1N/N=C/c1ccc2c(c1)OCO2	8.9µM*	-25%	-76%	u	u	u
CC(C)Cc1nnc(NC(=O)c2cc(-c3ccccc3)nc3ccccc23)s1	-46%	-22%	-1%	u	-2%	11%
Cc1ccnc(SCC(=O)N2CCc3ccccc3C2)n1	40µM*	-10%	6%	18µM*	-7%	0%[46 µM]
Cc1ccc(NC2c3ncccc3C(=O)N2Cc2ccco2)c(C)c1 (stereo unspecified)	45µM*	3%	1%	-2%	-15%	x
Cc1ccc(C(=O)Nc2ccc(O)cc2C(=O)O)cc1	-10%[59 µM]	7%	9%	18%	2%	1%
COC(=O)c1c(NC(=O)COC(=O)Cn2cnc3ccccc32)sc(C)c1C	u	1%	-15%	25µM*	u	u
O=C(CNc1ccc(Br)cc1)c1ccc(Br)s1	40µM*	6%	-34%	x	x	x
Cc1cc(C)cc(NC(=O)[C@H](NC(=O)[C@@H]2Cc3ccccc3CN2)c2ccccc2)c1	79µM*	u	-11%	x	x	x
Cc1ccc(C(=O)COC(=O)c2ccc3c(c2)C(=O)N(c2cccc4ncccc24)C3=O)cc1	9%[59 µM]	79µM*	3%	8%	-2%	-9%
CCCN1CCc2[nH]c(=S)[nH]c(=O)c2C1	32µM*	50µM*	-1%	u	1%	-4%
O=C(CC1NCCNC1=O)Nc1ccc([N+](=O)[O-])cc1 (stereo unspecified)	4%	15%	-12%	-9%	1%	-7%[46 µM]
SMILES	G9a inh	Sfp inh	miR-21 act	ALDH1A1 block	KDM4E inh	Lamin A splicing
CC1(C)C(=O)NC2=C1C(=O)C(=O)c1ccccc12	x	50µM*!	x	28µM*	u	x
CCN1C(=O)c2ccccc2Sc2ccc(NC(=O)c3ccc(C#N)cc3)cc21	-4%[59 µM]	x	-2%	x	x	u
COc1cccc(-c2nc(NCc3cccs3)c3ccccc3n2)c1	-40%[0.501 µM]	15%	x	-6%	x	u
COc1ccc(C(=O)Cc2ccc(OC)c(OC)c2)cc1	0%	-4%	-41%	6%	-4%	u
O=c1cc(-c2ccccc2)nc2cc(-c3ccco3)[nH]n12	u	25µM*	-10%	u	u	-3%[46 µM]
Cn1cc(C(c2ccccc2)c2ccc(Cl)s2)c2ccccc21 (stereo unspecified)	12%[59 µM]	x	0%	x	x	x
COc1cc(C2CC(=O)Nc3c2c(C)nn3-c2nncc(-c3ccc(C)cc3)n2)cc(OC)c1OC (stereo unspecified)	-29%[59 µM]	x	-13%	x	x	x
O=C(Nc1ccc(Cl)cc1)Nc1ccc(N2CCCC2)c(S(=O)(=O)Nc2ccccc2Cl)c1	u	35%	10%	-5%	u	u
[O-]c1c[n+](-c2ccc(-[n+]3cc([O-])on3)cc2)no1	-123%[59 µM]	56µM*	-3%	u	25µM*	-31%[9.22 µM]
O=C(CCCCCNC(=O)N1CCn2c1nc1ccccc12)NCc1ccc(F)cc1	58%	15%	0%	x	x	x
CC(C(=O)NCC(=O)Nc1ccc(F)c(F)c1F)N1CCN(c2ccc(O)cc2)CC1 (stereo unspecified)	1.4µM*	x	x	x	x	x
COc1cc(CN2CCN(S(=O)(=O)c3ccccc3)CC2)cc(OC)c1O	10µM*	x	1%	x	x	x
CC(C)(C)c1ccc(-c2nnc3sc(-c4ccccn4)nn23)cc1	32µM*	45µM*	-33%	u	-4%	-1%
C=CC#CC1(O)CC(C)N(C)CC1C (stereo unspecified)	u	-5%	-1%	12%	-3%	8%[46 µM]
C=CCNc1oc(Cc2cccc3ccccc23)nc1C#N	50µM*	-8%	-12%	u	-18%	-7%
COc1ccccc1NC(=O)CSc1ncc2c(n1)-c1ccccc1N(Cc1ccccc1C)S2(=O)=O	0%[59 µM]	x	8%	x	x	x
CC(C)C(Nc1ncnc2c1oc1ccccc12)C(=O)O (stereo unspecified)	x	5%	3%	7%	u	x
Cc1nc(S(=O)(=O)N2CCN(c3cccc(Cl)c3)CC2)cn1C	-17%[59 µM]	x	-25%	x	x	12%[46 µM]

Screens as filed in PubChem.
